Test results: PubChem BioAssay (Tox21)
Activity calls are given as the source filed them. Where a call stands in place of a potency, no number is given. Calls follow the shape of the dose curve; as a rule, active = well fitted curve in the direction sought with a large enough effect in the repeat runs; inconclusive = weak or mixed curves; inactive = flat fitted curve, though single readings scatter.

Test: qHTS assay to test for compound auto fluorescence at 460 nm (blue) in HEK293 cells (AID 720678)
Conditions: blue autofluorescence 405/460 nm; series mostly up to 91.3 µM
Excerpt: National Center for Advancing Translational Sciences [NCATS]
NIH Chemical Genomics Center [NCGC]
U.S. Environmental Protection Agency [EPA]
National Institutes of Environmental Health Sciences [NIEHS]
National Toxicology Program [NTP]
U.S. Food and Drug Administration [FDA]
Compound auto fluorescence often interferes with screening of the compound library against various biological targets and signaling pathways. Some of these compounds may have fluorophoric properties. Such properties may interfere with the assay outputs resulting in false positives and/or negatives. To decrease such complications and ensure the compound activities are relevant in terms of biological response, the Tox21 10K compound library was screened for auto fluorescence.
From the fluorophores used as reporter signals in our screening assays, the auto fluorescence equivalencies of compounds against three fluorophores have been evaluated: Triamterene, Fluorescein and Rose Bengal sodium for blue, green and red fluorescence, respectively. The fluorescence intensities were measured using Excitation/Emission wavelengths at 405/460nm, 485/535nm and 540/590nm for blue, green and red labels, respectively. This assay includes the blue fluorescence data.
Tox21 Assay Protocol Summary:
2,000 HEK293 cells in 5 uL of culture medium containing 10% dialyzed FBS per well were dispensed into black wall/clear bottom 1536-well plates using a Multidrop Combi Dispenser (Thermo Scientific). The assay plates were incubated for 4-5 hr at 37C to allow cell attachment to the well bottom, followed by the transfer of 23 nL compound or DMSO vehicle by a pintool work station (Kalypsys, San Diego, CA). After the assay plates were incubated overnight at 37C and 5% CO2, fluorescence intensities in the assay plates were measured by an Envision (PerkinElmer, Shelton, CT) plate reader using three labels for measuring blue, green and red fluorescence at […] 460, 535 and 590nm respectively.
Potency is read from the fitted curve at half-maximal effect; tags tell the direction and shape of the fitted curve or compound fluorescence and quenching.

Compound	Potency	fluorescence, % of triamterene
O=C1Cc2cc(CCN3CCN(c4nsc5ccccc45)CC3)c(Cl)cc2N1	inactive	–
Cc1onc(-c2ccccc2Cl)c1C(=O)N[C@@H]1C(=O)N2[C@@H]1SC(C)(C)[C@@H]2C(=O)O	–	-0.0411% [at 18.6 µM] (inactive)
Cn1cc(C(=O)[C@@H]2CCc3nc[nH]c3C2)c2ccccc21	inactive	–
CC/C(=C(\c1ccc(O)cc1)c1ccc(OCCN(C)C)cc1)c1ccccc1	inactive	–
CCCCCCCCCCCC(=O)NCCCN(C)C	inactive	–
Cc1cc(O)c(C(C)(C)C)cc1Sc1cc(C(C)(C)C)c(O)cc1C	inactive	–
Cc1cc(CCN2CCN(c3nsc4ccccc34)CC2)cc2c1NC(=O)CC2(C)C	inactive	–
CCCCCCCCS(=O)C(C)Cc1ccc2c(c1)OCO2 (stereo not given)	inactive	–
C[n+]1cc2c3c(ccc2c2ccc4cc5c(cc4c21)OCO5)OCO3	inactive	–
CC(C)(C)CC(C)(C)c1ccc(OCCOCC[N+](C)(C)Cc2ccccc2)cc1	inactive	–
CO[Si](CCCNc1ccccc1)(OC)OC	inactive	–
COc1cc(/C=C/C(=O)O[C@H]2CC[C@]34C[C@]35CC[C@]3(C)[C@@H]([C@H](C)CCC=C(C)C)CC[C@@]3(C)[C@@H]5CC[C@H]4C2(C)C)ccc1O	inactive	–
N#CSc1ccc(N)c([N+](=O)[O-])c1	inactive	–
CC(C)(C)c1ccc(C(=O)O)cc1	inactive	–
CC[C@H]1O[C@]2(CC[C@@H]1C)C[C@@H]1C[C@@H](C/C=C(\C)C[C@@H](C)/C=C/C=C3\CO[C@@H]4[C@H](O)C(C)=C[C@@H](C(=O)O1)[C@]34O)O2	inactive	–
CC[C@@]1(O)C(=O)OCc2c1cc1n(c2=O)Cc2cc3c(CN(C)C)c(O)ccc3nc2-1	17.8 µM [fluorescent] (active)	–
CC(C)(C)C(=O)OCOC(=O)[C@@H]1N2C(=O)[C@@H](NC(=O)[C@H](N)c3ccccc3)[C@H]2SC1(C)C	–	0.0033% [at 18.6 µM] (inactive)
O=C(Nc1cccc(C(F)(F)F)c1)c1cc(Br)cc(Br)c1O	inactive	–
CC(=O)S[C@@H]1CC2=CC(=O)CC[C@]2(C)[C@H]2CC[C@@]3(C)[C@@H](CC[C@@]34CCC(=O)O4)[C@H]12	inactive	–
NC(=O)CC[C@@H]1NC(=O)[C@H](Cc2ccccc2)NC(=O)[C@H](Cc2ccc(O)cc2)NC(=O)CCSSC[C@@H](C(=O)N2CCC[C@H]2C(=O)N[C@@H](CCCN=C(N)N)C(=O)NCC(N)=O)NC(=O)[C@H](CC(N)=O)NC1=O	inactive	–

Compound	Potency	fluorescence, % of triamterene
CCC1OCC(COc2ccc(Oc3ccccc3)cc2)O1 (stereo not given)	inactive	–
CCCCCCCCCCCCc1ccc(O)cc1	inactive	–
CN(C/C=C/C#CC(C)(C)C)Cc1cccc2ccccc12	inactive	–
CCCCCCCCn1sc(Cl)c(Cl)c1=O	inactive	–
CCCC1O[C@@H]2C[C@H]3[C@@H]4CCC5=CC(=O)C=C[C@]5(C)[C@H]4[C@@H](O)C[C@]3(C)[C@]2(C(=O)CO)O1 (stereo not given in full)	inactive	–
CCCCCCCC/C=C/CCCCCCCC1=NCCN1CCO	inactive	–
CCCCCCCCCCCCCCCCCC[N+](C)(C)C	inactive	–
O=C1c2c(O)ccc(Nc3ccc(CCO)cc3)c2C(=O)c2c([N+](=O)[O-])ccc(O)c21	inactive	–
NC(=O)NS(=O)(=O)c1ccc(N)cc1	inactive	–
CSc1ccc2c(c1)C(N1CCN(C)CC1)Cc1ccccc1S2 (stereo not given)	inactive	–
Oc1ccc2cc(SSc3ccc4cc(O)ccc4c3)ccc2c1	inactive	–
CCCCCCCCNC(C)C(O)c1ccc(SC(C)C)cc1 (stereo not given)	inactive	–
CCCC(C)c1ccccc1O (stereo not given)	inactive	–
COc1cccc(N)c1	inactive	–
Cc1cc(O)c(C(C)(C)C)cc1C(C)(C)C	inactive	–
Nc1ccc(N)c2ccccc12	inactive	–
CCCCC(CC)COC(=O)c1ccccc1C(=O)O (stereo not given)	inactive	–
O=c1[nH]cnc2nc[nH]c12	inactive	–
CC(C)(C)CC(C)(C)c1ccc(O)c(Cc2ccc(Cl)cc2Cl)c1	inactive	–
CC(C)(C)C(=O)OCOC(=O)C1N2C(=O)CC2S(=O)(=O)C1(C)C (stereo not given)	inactive	–
